Molecules are shown by their SMILES. Calls of active or inactive are those of the source. Calls come from the whole dose curve; as a rule, active = well fitted curve in the direction sought with a large enough effect; inactive = no such curve, though single readings can be large or run the other way.

Sequence of Alpha-galactosidase A (Homo sapiens) (P06280 whole entry, looked up): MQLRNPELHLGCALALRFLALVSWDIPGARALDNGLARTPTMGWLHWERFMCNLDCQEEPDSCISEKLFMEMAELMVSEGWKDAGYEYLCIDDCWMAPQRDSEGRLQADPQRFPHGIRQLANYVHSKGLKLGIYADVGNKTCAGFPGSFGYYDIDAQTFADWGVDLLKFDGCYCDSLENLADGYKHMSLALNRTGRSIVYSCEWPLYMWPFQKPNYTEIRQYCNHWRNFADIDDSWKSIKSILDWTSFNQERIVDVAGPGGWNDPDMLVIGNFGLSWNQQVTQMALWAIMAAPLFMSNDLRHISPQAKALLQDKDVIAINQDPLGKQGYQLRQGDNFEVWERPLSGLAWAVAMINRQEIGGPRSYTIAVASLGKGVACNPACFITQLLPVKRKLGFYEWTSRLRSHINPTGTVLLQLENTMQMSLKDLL

The target of this experiment is Alpha-galactosidase A (Homo sapiens) (UniProt P06280). In words: qHTS Assay for Inhibitors and Activators of N370S glucocerebrosidase as a Potential Chaperone Treatment of Gaucher Disease: Alpha-Galactosidase Counterscreen for Probe SAR. As to conditions: purified human alpha-galactosidase, 4-MU-alpha-Gal fluorescence. The source says:
NIH Chemical Genomics Center [NCGC] NIH Molecular Libraries Probe Production Centers Network [MLPCN] MLPCN Grant: MH086442-01 Assay Submitter (PI): Wei Zheng Glucocerebrosidase (GC) catalyzes the hydrolysis of beta-glucocerebroside to glucose and ceramide in lysosomes. Mutations in the glucocerebrosidase gene result in Gaucher disease, an autosomal recessive lysosomal storage disorder. Many of the mutations encountered in patients with Gaucher disease are missense alterations that may cause misfolding, decreased stability and/or mistrafficking of this lysosomal protein. […] These inhibitors include iminosugar analogs and three non-iminosugar inhibitors identified from a previous HTS of 62,000 compounds with the wild type recombinant enzyme. However, the enhancement of enzyme activity by the chaperone action of an enzyme inhibitor must be balanced against the direct inhibition of the enzyme. An enzyme activator could also function as a chaperone by binding to the enzyme and helping to correct its misfolding and mistrafficking. While activators for GC have not yet been identified, they may have better therapeutic potential than inhibitors. Therefore the discovery and development of chemical activators may provide a new strategy for the chaperone therapy. To characterize compound selectivity, selected hits from the primary screen were screened against purified alpha-galactosidase, a related sugar hydrolase. Alpha-galactosidase is a homodimeric glycoprotein that hydrolyzes the terminal alpha-galactosyl moieties from glycolipids and glycoproteins.
NCGC Assay Protocol Summary: This is a fluorogenic enzyme assay with 4-Methylumbelliferyl alpha-D-galactopyranoside as the substrate and human […] as the enzyme preparation. Upon the hydrolysis of this fluorogenic substrate, the resulting product, […]. 4-Methyllumbelliferone, can be excited at 365 nm and emits at 440 nm. This fluorescence which can be detected by a standard fluorescence plate reader. Data were normalized to the controls for basal activity (without enzyme) and 100% activity (with enzyme). In the AC50 values were determined from concentration-response data modeled with the standard Hill equation. Assay buffer: 50 mM citric acid (titrated with potassium phosphate to pH 4.5), 0.005% Tween-20, pH 4.5. (pH 4.5 is an optimal condition for this enzyme assay) 1536-well assay protocol for the human alpha-galactosidase: (1) Add 2 ul/well of enzyme (12 nM final) (2) Add 23 nL compounds in DMSO solution. The final titration was 0.7 nM to 77 uM. (3) Add 1 ul of substrate ([…]) (4) Incubate at room temperature for 20 min. (5) Add 2 ul stop solution (1M NaOH and 1M Glycine mixture, pH 10) (6) Detect the assay plate in a ViewLux plate reader (PerkinElmer) with Ex=365 nm and Em=440nm.
Regarding `C=C1C=C(C(F)F)n2ncc(C(=O)Nc3ccc(C(C)CC)cc3)c2N1` (stereo unspecified), the max response was -7.63% (inactive). To `O=C(NC1CCCCC1)c1cnn2c1NC(=C1CC1)C=C2C(F)F` belongs -4.62% (inactive). To `C#Cc1ccc(NC(=O)c2cnn3c(C)cc(C)nc23)cc1` belongs -7.39% (inactive); to `O=C(Nc1ccc2c(c1)CCC2)c1cnn2c1NC(=C1CC1)C=C2C(F)F`, -2.77% (inactive).

In the case of `O=C(Nc1ccccc1Sc1ccccc1)c1cnn2c1NC(=C1CC1)C=C2C(F)F`, the max response was -8.53% (inactive). As for `O=C(Nc1ccccc1Sc1ccccc1)c1cnn2c1NC(=C1CC1)C=C2C(F)(F)F`, the figure is -8.17% (inactive).
